This is an account of results in PubChem BioAssay (NCI).

SMILES strings stand for the structures. About 83,000 compounds went through this panel and 20% of them were active in at least one assay; those are over-represented in the sample as a whole.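 The endpoint reported here, percent growth, reads 100 for growth as untreated, 0 for no net growth and -100 for all cells dead.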 Activity calls are given as the source filed them. Rule for the calls: active = growth percent below 10; inactive = the rest.

The test system of this assay is SF-295 CNS. Nature of the assay: NCI-60 one-dose screen, 48 h (100 = growth as untreated, 0 = no growth, -100 = all killed). The settings on record: 10 µM.
Regarding `Cc1ccc(-c2nc3ccc(C(=O)N=Nc4c(O)[nH]c5ccc(Br)cc45)cc3[nH]2)cc1`, the growth is 93.6% (inactive). Regarding `CCCCCc1ccc(S(=O)(=O)Nc2cc(-c3csc(N(C)C(C)=O)n3)ccc2N2CCN(C)CC2)cc1`, the growth was -10.1% (active).

In the case of `Cc1ccc(NC(=O)NCn2c(=O)[nH]c3ccccc3c2=O)cc1`, the growth was 95% (inactive). As for `Cc1ccc(C(=O)NCCCNc2nc(Nc3ccc(N4CCN(C)CC4)cc3)nc3ccsc23)cc1`, the figure is 44.8% (inactive); as for `CNC(=O)c1cccc(N2CCc3c2ccc(NC(=O)Nc2ccc(N4CCN(C)CC4)c(C(F)(F)F)c2)c3F)c1`, -97.2% (active). As for `COC1CC(Cn2cc(COc3ccc4ccc(=O)oc4c3)nn2)C(OCc2ccccc2)C(OCc2ccccc2)C1OCc1ccccc1` (configuration not stated), the figure is 102% (inactive); as for `Cc1ccc(NC(=O)c2ccc(-n3c(=O)[nH]c4ccccc4c3=O)cc2)cc1`, 91.9% (inactive). Consider `O=C(Cn1cc(CSc2nnc3oc4ccccc4n23)nn1)Nc1ccc(Br)cc1`, for which the growth was 43.7% (inactive).

With `NC(=Nc1ccc(OCCCCCCCCn2ccnn2)cc1)c1ccccc1`, the growth was 10.1% (inactive). With `C=C(C)[C@@H]1CC[C@]2(C)[C@H](CC=C3[C@@H]4CC(C)(C)CC[C@]4(C(=O)N4CCOCC4)CC[C@]32C)[C@@]1(C)CCCN`, the growth is -87.4% (active). Consider `CC(=C(c1ccc(OCCN2CCCCC2)cc1)c1ccc(OCCN2CCCCC2)cc1)c1ccccc1`, for which the growth is -57.2% (active).

With `CN1CCN(c2ccc(Nc3nc(NCCCNC(=O)c4ccccc4)c4sccc4n3)cc2)CC1`, the growth is 85.9% (inactive).

On to `O=C(CS(=O)(=O)c1oc(-c2ccc(Cl)cc2)nc1S(=O)(=O)c1ccccc1)N1CCCC1`, for which the growth is 80.8% (inactive).

Consider `CC1(C)CC[C@]2(C(=O)N3CCOCC3)CC[C@]3(C)C(=CC[C@@H]4[C@@]5(C)CC[C@H](NCO)C(C)(C)[C@@H]5CC[C@]43C)[C@H]2C1`, for which the growth is -87.2% (active). As for `CC(=O)NCC1=C(C)C=C2C(=O)[C@](C)(O)C3(CC3)C(C)=C21`, the figure is -14.5% (active); as for `C#Cc1ccc(S(=O)(=O)Nc2cccc(-c3csc(NC(C)=O)n3)c2)cc1`, 66.1% (inactive); as for `C=C[C@H]1[C@H](O[C@@H]2OC(CO)[C@@H](O)[C@H](O)C2OC(=O)c2c(O)cc(O)cc2-c2cccc(O)c2)OC=C2C(=O)OCC[C@H]21` (some centres not stated), 96.2% (inactive). Then `O=C(c1ccc(-n2c(=O)[nH]c3ccccc3c2=O)cc1)N1CCOCC1`, with 102% (inactive).

Take `CCN(CC)CCOc1ccc(C(=C(C)c2ccccc2)c2ccc(OCCN(CC)CC)cc2)cc1`: the growth was -63.6% (active). As for `CNC(=O)c1cc(-c2ccc(NC(=O)Nc3ccc(C)cc3)cc2)nc2cccnc12`, the figure is 95.6% (inactive); as for `O=C(Cn1cc(CSc2nnc3oc4ccccc4n23)nn1)Nc1cccc(Cl)c1`, 66.8% (inactive). Then `CC1(C)CC[C@]2(C(=O)NCCCNCCCCNCCCN)CC[C@]3(C)C(=CC[C@@H]4[C@@]5(C)Cc6c([nH]c7ccccc67)C(C)(C)[C@@H]5CC[C@]43C)[C@H]2C1`, with 98.5% (inactive); and `CCC(C)S(=O)(=O)c1oc(-c2ccc(C)cc2)nc1S(=O)(=O)c1ccccc1` (configuration not stated), with 46.9% (inactive). Then `CC(=O)Nc1nc(-c2ccc(N3CCN(C)CC3)c(NS(=O)(=O)c3cccc4c(N(C)C)cccc34)c2)cs1`, with -58.7% (active); and `N[C@@H](CSSC[C@H](N)C(=O)Nc1ccc(OCC2CCCC2)cc1)C(=O)Nc1ccc(OCC2CCCC2)cc1`, with -90.4% (active).

Regarding `O=C(Nc1ccncc1)c1ccc(-n2c(=O)[nH]c3ccccc3c2=O)cc1`, the growth is 95.6% (inactive).

As for `CN1CCN(c2ccc(Nc3nc(NCCCNC(=O)c4ccc(F)cc4)c4sccc4n3)cc2)CC1`, the growth was 79.9% (inactive). As for `CC1(C)CC[C@]2(C(=O)O)CC[C@]3(C)C(=CC[C@@H]4[C@@]5(C)C/C(=C/c6ccncc6)[C@H](O)C(C)(C)[C@@H]5CC[C@]43C)[C@@H]2C1`, the figure is 20.1% (inactive); as for `Cc1cc2c(c(O)c1Br)-c1ncoc1C(=O)[C@]1(C)CC[C@H](C(C)C)[C@H]21`, 22.9% (inactive); as for `Cc1ccc(/C=C(\C#N)n2nnc3c(F)cccc32)cc1`, 16% (inactive).

`Cc1cc(C)nc(SCC(=O)Nc2ccc(S(N)(=O)=O)cc2)n1`: the growth is 99.8% (inactive). Consider `COc1ccc(-c2nc(S(=O)(=O)c3ccc(C)cc3)c(S(=O)(=O)CC(=O)N(C)Cc3ccccc3)o2)cc1`, for which the growth was 78.5% (inactive).

As to `O=c1[nH][nH]c(Nc2ccccc2)c1N=Nc1ccc(F)cc1`, the growth was 111% (inactive). For `CN1CCN(c2ccc(Nc3nc(NCCCNC(=O)C4CCCCC4)c4sccc4n3)cc2)CC1`, the growth is 38.4% (inactive). As for `COc1ccc(-c2nc(S(=O)(=O)c3ccccc3)c(S(C)(=O)=O)o2)cc1`, the figure is 87.3% (inactive). Then `c1ccc(C(=C(c2ccc(OCCN3CCCCC3)cc2)c2ccc(OCCN3CCCCC3)cc2)C2CCCC2)cc1`, with -63.8% (active); and `COc1ccc(C(C)=C(c2ccc(OCCCN(C)C)cc2)c2ccc(OCCCN(C)C)cc2)cc1`, with -85.2% (active).
